Experimental data as given in PubChem BioAssay (NCATS).
Records with an inconclusive call do not appear. A call without a number means that no potency is given here. Active and inactive are the calls of the source. Calls come from the whole dose curve; as a rule, active = well fitted cell-killing curve with a large enough effect; inconclusive = small, poorly fitted or top-dose-only effect; inactive = flat fitted curve, though single readings scatter.

Experiment: qHTS of pediatric cancer cell lines to identify multiple opportunities for drug repurposing: Primary screen for RD cells (AID 1347104); note: nearly all actives have a fitted effect of over 55% in size
Details: RD rhabdomyosarcoma viability, CellTiter-Glo luminescence, 48 h; series mostly up to 46 µM
From the text: Drug repurposing or repositioning has been offered as a strategy for drug development in oncology programs. This approach has special potential for childhood cancers and other rare or orphan diseases, where the expected return on new drug development has been a disincentive to pharmaceuticals. […] In this project we exploit the poly-pharmacology of drugs to discover new indications via phenotypic screening of a panel of 19 well-characterized cell lines derived from solid tumors seen in children and adolescents. The goal is to identify approved drugs with previously unrecognized anticancer properties that has the potential to reveal new mechanisms and biological processes involved in carcinogenesis or drug resistance. We employed a titration-based paradigm (quantitative high-throughput screening or qHTS), where all compounds were tested at multiple concentrations for their effect on cell viability. Concentration-response curves (CRCs) were derived directly from the primary screen, and both potency and efficacy values were used to identify compounds with robust bioactivity profiles. We screened the NIH Chemical Genomics Center (NCGC) Pharmaceutical Collection (NPC) and Mechanism Interrogation Plate (MIPE) small molecule collections of approved and investigational compounds against these cell lines; and measured metabolically active cells after 48 hours of compound treatment as a proxy for cell viability. […] Assay Submitter: Nathalia J. Martinez, National Center for Advancing Translational Sciences, National Institutes of Health, Rockville, MD, USA; email: natalia.martinez@nih.gov Shen, M et al. Quantitative high-throughput phenotypic screening of pediatric cancer cell lines identifies multiple opportunities for drug repurposing. Oncotarget 2017 Dec 19;9(4):4758-4772. PMID 29435139.
The cells were obtained from University of North Carolina (UNC), Pediatric Preclinical Testing Program (PPT), and Coriell Institute (CI). qHTS cell viability assay: Cells were assayed in growth media at a density of 500-1,000 cells/well. Five microliters of cells were dispensed into 1,536-well, white, solid-bottom, TC-treated plates (Greiner Bio One) using a multidrop dispenser and incubated at 37 degrees C, 5% CO2, under a humidified atmosphere for 5 hours. Twenty-three nanoliters of compounds and controls (neutral control DMSO or positive control bortezomib at final concentration of 2.3 µM) were subsequently transferred by Kalypsys pintool. For primary screens, the MIPE collection was tested at 11-point dilutions (final concentrations range from 0.78 nM to 46 µM) and the NPC collection at 8-point dilutions (final concentrations range from 0.59 nM to 46 µM). Compounds tested in follow-up screens were assayed at 11-point dilutions. Cells were incubated for 48 hours, followed by addition of 3 µL of CellTiter-Glo (Promega). After a 15 min incubation at room temperature, samples were analyzed for luminescence intensity using a ViewLux High-throughput CCD imager equipped with clear filters.
Potency is the fitted concentration of half-maximal effect.

Row | SMILES | Potency
1 | O=C(O)c1ccccc1O | inactive
2 | Nc1ccc(S(=O)(=O)Nc2ccc(Cl)nn2)cc1 | inactive
3 | CCCn1cnc2c1c(=O)n(CCCCC(C)=O)c(=O)n2C | inactive
4 | CC12CCC(CC1)C(C)(C)O2 | inactive
5 | O=C1OC(OC(=O)c2cccnc2Nc2cccc(C(F)(F)F)c2)c2ccccc21 (stereo not given) | inactive
6 | COC(=O)[C@H]1[C@H]2C[C@@H]3c4[nH]c5cc(OC)ccc5c4CCN3C[C@H]2C[C@@H](OC(=O)COc2ccc(OC)cc2)[C@@H]1OC | inactive
7 | O=C1NS(=O)(=O)c2ccccc21 | inactive
8 | Cc1c(O)cccc1C(=O)N[C@@H](CSc1ccccc1)[C@H](O)CN1C[C@H]2CCCC[C@H]2C[C@H]1C(=O)NC(C)(C)C | 23.7 µM (active)
9 | COc1ccc2[nH]c(S(=O)Cc3ncc(C)c(OC)c3C)nc2n1 (stereo not given) | inactive
10 | OCC(O)CN1CCN(c2ccccc2)CC1 (stereo not given) | inactive
11 | O=c1cc[nH]c(=O)[nH]1 | inactive
12 | O=C1Nc2ccc(Cl)cc2[C@@](C#CC2CC2)(C(F)(F)F)O1 | inactive
13 | CCN(CC)CCNC(C(=O)OCCC(C)C)c1ccccc1 (stereo not given) | inactive
14 | O=C1c2c(O)cccc2Cc2cccc(O)c21 | inactive
15 | Cc1cc(O)cc2c1O[C@](C)(CCC[C@H](C)CCC[C@H](C)CCCC(C)C)CC2 | inactive
16 | Nc1ccc(S(=O)(=O)Nc2ccccc2)cc1 | inactive
17 | CCCCC(CC)COC(=O)c1ccccc1O (stereo not given) | inactive
18 | CCN(CC)C(=O)Nc1ccc(OCC(O)CNC(C)(C)C)c(C(C)=O)c1 (stereo not given) | inactive
19 | COc1ccccc1O | inactive
20 | CCCOC(=O)c1ccccc1 | inactive

Row | SMILES | Potency
21 | CC(=O)Oc1c(C)c(C)c2c(c1C)CC[C@@](C)(CCC[C@H](C)CCC[C@H](C)CCCC(C)C)O2 | inactive
22 | Cc1ncc(COP(=O)(O)O)c(C=O)c1O | inactive
23 | Oc1ccc(C(O)CNCCCCCCNCC(O)c2ccc(O)c(O)c2)cc1O (stereo not given) | inactive
24 | CCN(CC)CCNC(=O)c1c(C)[nH]c(/C=C2\C(=O)Nc3ccc(F)cc32)c1C | 15 µM (active)
25 | NC(=O)c1ncn([C@@H]2O[C@H](CO)[C@@H](O)[C@H]2O)n1 | inactive
26 | N[C@H](C(=O)O)c1ccc(O)cc1 | inactive
27 | CC(=O)NC(Cc1ccccc1)C(=O)O (stereo not given) | inactive
28 | NS(=O)(=O)c1cc2c(cc1C(F)(F)F)NC(Cc1ccccc1)NS2(=O)=O (stereo not given) | inactive
29 | N[C@H]1C(O)O[C@H](CO)[C@@H](O)[C@@H]1O (stereo not given in full) | inactive
30 | CCN(CC)CCNC(=O)c1cc(Cl)c(N)cc1OC | inactive
31 | O=C(O)[C@H](O)c1ccccc1 | inactive
32 | CC1(C)[C@@H]2CC[C@@]1(C)C(=O)C2 | inactive
33 | CC(C)C(=O)c1c(C(C)C)nn2ccccc12 | inactive
34 | O=C1O[C@H](CO)[C@@H](O)[C@H](O)[C@H]1O | inactive
35 | CCN(CC)CCSC(=O)C(c1ccccc1)c1ccccc1 | inactive
36 | N[C@@H](CSCCCO)C(=O)O | inactive
37 | C=Cc1c(C)c2cc3[nH]c(cc4nc(cc5nc(cc1[nH]2)C(C)=C5CCC(=O)O)C(CCC(=O)O)=C4C)c(C)c3C=C | inactive
38 | CC1=C(CC(=O)O)c2cc(F)ccc2/C1=C\c1ccc(S(C)=O)cc1 (stereo not given) | inactive
39 | C=CCn1c(=O)n([C@@H]2O[C@H](CO)[C@@H](O)[C@H]2O)c2nc(N)[nH]c(=O)c21 | inactive
40 | CN(C)CC[C@@H](c1ccc(Cl)cc1)c1ccccn1 | inactive
